Assay results taken from PubChem BioAssay AID492997 (Johns Hopkins Ion Channel Center, 2010).
About 2,000 (41%) of roughly 4,900 compounds were called active.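 Rule for the calls: active = thallium signal drop beyond 5 SD of the untreated control mean, on both duplicate plates; inactive = the rest.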 So high a share suggests a set chosen from earlier hits. The list is a sample of the results.

experiment: thallium flux in non-induced HEK293 cells, confirmation, counter-screen for KCNK9 inhibitor project, cell-based, second counter screen, non-induced KCNK9-HEK293 (AID 492997); conditions: non-induced KCNK9-HEK293, FluxOR thallium flux, at 10 µM; stronger effect = higher value;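 for inhibition: plate controls were buffer only IC0 wells for no effect and SID17386958 at its maximal inhibitory level for full effect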

SMILES | inhibition
Cc1ccc(C2=NN(C)c3nc4ccccc4n3C2)cc1 | inactive
c1ccc(C(c2ccccc2)N2CCN(Cc3nnnn3C3CCCCC3)CC2)cc1 | 29% (active)
COc1cccc(C(=O)NCCSc2ccc(Br)cc2)c1 | inactive
COc1cccc(COc2ccc(N(C)S(=O)(=O)c3ccccc3)cc2)c1 | 49.5% (active)
Cc1ccc(SCC(=O)c2cc(C)c(OC(=S)N(C)C)c(C)c2)cc1 | 34% (active)
O=S(=O)(Nc1cccc(Oc2ccc(Cl)cc2)n1)c1ccc(F)cc1 | inactive
O=C(Nc1nnc(SCc2ccc(Cl)cc2Cl)s1)C1COc2ccccc2O1 (centres undefined) | inactive
O=C1/C(=C/c2ccc(F)cc2)SC(=S)N1NS(=O)(=O)c1ccccc1 | inactive
COc1ccc(Nc2ncnc3sc(-c4ccccc4)cc23)c(OC)c1 | inactive
CCC/C=C(\CCC)C(NC(=O)Cc1ccccc1)c1ccc(C(=O)OC)cc1 (centres undefined) | 53% (active)
Cc1ccc(NC2CCCN(C(=O)CCC3(C)CC3)C2)cc1C (centres undefined) | inactive
COc1cc(Cl)c(C)cc1NC(=O)CSc1nnc(-c2ccco2)n1CC(C)C | 25.5% (active)
Oc1ccc(/C=N/Nc2nc(-c3ccccc3F)nc3ccccc23)c(O)c1 | 32% (active)
O=C(OCC(=O)N(CCc1ccccc1)Cc1ccccc1)c1ccccc1[N+](=O)[O-] | inactive
Cc1[nH][nH]c(=O)c1C(c1ccc(-c2ccc(Cl)cc2)o1)c1c(C)[nH][nH]c1=O | inactive
COc1ccc(-c2n[nH]c3c2CN(C(=O)c2ccc(F)cc2)CC3)cc1 | inactive
O=C1N=C2SCCN2/C1=C\c1c(Cl)cccc1Cl | inactive
CC(C)C(=O)Nc1cccc(NC(=S)NC(=O)C(c2ccccc2)c2ccccc2)c1 | 24% (active)
COc1ccc(C(=O)C2CCCN(C(=O)c3cc(C)on3)C2)cc1F (centres undefined) | inactive
O=C(Nc1cc(Cl)cc(Cl)c1)C(NCCCO)c1ccccc1 (centres undefined) | 29% (active)
Cc1cc2ccccn2c1C(=O)c1cccc(F)c1 | inactive
Clc1cccc(-c2nc3nc4ccccc4nc3n2Cc2ccco2)c1 | inactive

SMILES | inhibition
COc1ccc(C2CC(c3cccs3)=Nc3ccccc3S2)cc1OC (centres undefined) | 33% (active)
CCOc1ccc(CN(Cc2ccco2)C(c2cccs2)c2nnnn2C(C)(C)C)cc1 (centres undefined) | 41% (active)
COc1ccccc1N1CCN(c2ncnc3sc(C)c(-c4ccccc4)c23)CC1 | inactive
CC(C)CC(COCc1ccc(Cl)cc1)N1CCN(C(=O)c2ccc(C(F)(F)F)cc2)CCC1=O (centres undefined) | 29.5% (active)
CCOC(=O)C1=C(C)Nc2sc(C(=O)c3ccc(Br)cc3)c(N)c2C1c1ccc(C(=O)OC)cc1 (centres undefined) | 32.5% (active)
CCCCCn1c(=O)c(C(=O)OCC)c(Cl)c2ccccc21 | 40.5% (active)
COc1ccc(OC)c(-c2csc(-c3cccs3)n2)c1 | 26.5% (active)
Cc1ccc(C(=O)/C=C/c2c(C)nn(-c3ccccc3)c2Cl)cc1 | inactive
Cc1ccc(Cn2ccc(NC(=O)c3cc(C(C)C)on3)n2)cc1 | inactive
Cc1ccc(-c2csc(NCCc3nc4cc(Cl)c(Cl)cc4n3CCOCCO)n2)cc1 | 36% (active)
O=C(CSCc1ccc(Br)cc1)Nc1ccc(S(=O)(=O)N2CCCCCC2)cc1 | inactive
Cc1cccc(N(C)C(=O)CN2C(=O)COc3ccc(S(=O)(=O)N4CCCCCC4)cc32)c1 | inactive
FC(F)(F)c1cc(-c2ccco2)nc(NCc2ccc(Cl)cc2)n1 | 60.5% (active)
COc1ccc(C(=O)NN2C(=O)C3C(c4ccccc4)C=CC(c4ccccc4)C3C2=O)cc1 (centres undefined) | inactive
COC(=O)c1cc(NC2c3ccccc3C(=O)N2c2ccc(Cl)cn2)cc(C(=O)OC)c1 (centres undefined) | 28.5% (active)
Cc1ncoc1C(=O)N1CCCC(C(=O)c2ccc3c4c(cccc24)CC3)C1 (centres undefined) | inactive
Clc1ccc(Cl)c(Oc2ccc(Oc3nc(Cl)ccc3Cl)cc2)n1 | inactive
CCCCCC(O)c1cccc(OCc2ccc3ccccc3n2)c1 (centres undefined) | 38.5% (active)
COc1ccc(CCNC(=O)c2ccccc2OCc2ccccc2)cc1 | 40% (active)
COc1ccc(-c2noc(CSc3ccc(C)cc3)n2)cc1 | inactive
O=C(COC(=O)c1c2c(nc3ccccc13)CCCC2)c1ccc(Br)s1 | 22.5% (active)
CC1CCN(C(=O)c2ccc(CSc3ccc(Cl)cc3)cc2)CC1 | 36% (active)

SMILES | inhibition
COc1cccc2cc(C(C)N(CCCN3CCOCC3)C(=O)Nc3ccc(Cl)cc3)oc12 (centres undefined) | 28.5% (active)
COc1ccccc1NC(=O)CSc1nc2sc(C)c(C)c2c(=O)n1Cc1ccco1 | 38.5% (active)
COc1ccc2c(c1)C(c1cccs1)=NNC(c1cccnc1)=N2 | 24.5% (active)
Cc1ccc(OS(=O)(=O)c2ccc(-c3csc(C)n3)s2)c(C)c1 | inactive
COCCN(C(=S)Nc1cccc(Cl)c1C)C(C)c1ccco1 (centres undefined) | inactive
CCCCCCCCCCOC(=O)Cn1c(COc2cccc(OC)c2)[n+](C)c2ccccc21 | 28% (active)
O=C(NNc1ccccc1Cl)C(O)(c1cccc(C(F)(F)F)c1)c1cccc(C(F)(F)F)c1 | inactive
O=C(Nc1ccc2c(c1)CCC2)c1cccc(S(=O)(=O)Nc2ccccc2Cl)c1 | inactive
Cc1cc(C=O)c(C)n1-c1ccc(NC2CCCCC2)c([N+](=O)[O-])c1 | 55% (active)
COc1ccccc1/C=C/C=N/n1c(-c2ccc(Cl)cc2Cl)n[nH]c1=S | inactive
CCOc1ccc2[nH]c(=O)c(CN(Cc3nnnn3CCc3ccccc3)CC3CCCO3)cc2c1 (centres undefined) | inactive
CCOc1ccccc1NC(=O)C1CCCN(S(=O)(=O)c2ccccc2)C1 (centres undefined) | inactive
O=C1c2ccccc2C2=Nc3ccccc3SC(c3ccccc3F)C12 (centres undefined) | 45.5% (active)
Cc1cc(C)cc(OCC(=O)Nc2cc(NC(=O)COc3cc(C)cc(C)c3)cc(C(=O)O)c2)c1 | inactive
COc1ccc(C(CCN(Cc2ccc(OC)c(OC)c2)C(=O)CCl)c2ccccc2)cc1 (centres undefined) | inactive
O=C(CC(NC(=O)c1ccccc1)c1ccccc1)Nc1ccc(F)c(F)c1 (centres undefined) | 37% (active)
CCCC1=Nc2cc(C(=O)NCc3ccco3)ccc2Sc2ccccc21 | 39.5% (active)
O=C(Nc1ccc(Cl)c(Cl)c1)N1CC=C(c2ccccc2)CC1 | inactive
CN(CCOc1ccccc1)C(=O)c1cc(COc2c(F)cccc2F)on1 | inactive
COc1ccc([N+](=O)[O-])cc1-c1nc2ccccc2nc1-c1ccccc1 | 37% (active)
